# High-throughput results: PubChem, Broad Institute
# The list is a sample of the results.
# aSyn UTR act: Activators working through SNCA 5'UTR binding (MLPCN) | alpha-synuclein 5'UTR reporter, activators screen | activity score, % (tested at 7.5 µM), hits read low | AID 1814 | 7.1% of 300,000 active; in the data active = activity score below about -60%
# * hit, by the source's call.
SMILES,aSyn UTR act
CCc1cc(C(c2ccc(OC)c(OC)c2)N2CCOCC2)c(NC(=O)c2ccccc2)s1 (stereo not given),-62*
COc1ccccc1CCCNC(=O)C1CCC(=O)N(Cc2ccccc2F)C1 (stereo not given),-130*
COc1cc(OC)cc(C(=O)Nc2ccc3nc4n(c(=O)c3c2)CCCC4)c1,-120*
CN(/N=C/c1ccncc1)c1cnc2ccccc2n1,-206*
COc1ccc(COc2ccc3c(C)cc(=O)oc3c2)cc1,-131*
O=C(/C=C/c1ccc(Cl)cc1)N1CCOCC1,-76*
COc1ccc(N2C(=O)c3ccccc3NC23CCCC3)cc1,-90*
Cc1ccc(/C=N/NC(=O)c2c(C)nc3ccc(Br)cn23)cc1,80
Cc1ccc(/C=C2\SC(=S)N(CCCC(=O)Nc3ccc(O)cc3)C2=O)cc1,104
COc1cccc(-c2nnc(SCc3ccc(C#N)cc3)n2Cc2ccco2)c1,43
CC1(C)SC(=S)N(NC(=O)Nc2cccc3ccccc23)C1N(O)C(=O)Nc1ccccc1 (stereo not given),-88*
Cc1ccnc(N(C(=O)Nc2ccccc2)C2=NCC(C)(C)S2)c1,-165*
Cc1ccc(NC(=O)c2ccc3c(c2)OCO3)cc1Cl,-123*
O=C(CSc1ccc(-c2ccc(-n3cccn3)cc2)nn1)Nc1ccccc1F,-141*
CCOc1ccc(Nc2nc3ccccc3n3nnnc23)cc1,-82*
O=C(N/N=C/c1ccco1)c1cc(-c2ccc3ccccc3c2)n[nH]1,-75*
Cc1nc(/N=C\N(C)C)sc1C(=O)Nc1ccccc1,-79*
CCOC(=O)c1[nH]c(C)c(C(=O)c2cc(F)ccc2F)c1C,74
Fc1cccc(NC(=S)NCc2ccccn2)c1,-94*
N#Cc1ccc(OCc2noc(-c3ccsc3)n2)cc1,-81*
O=C(NCC(=O)N1CCc2ccccc2C1)c1ccccc1Cl,-101*
NS(=O)(=O)c1ccc(CCNC(=O)c2ccc3ccccc3n2)cc1,-83*
CS(=O)(=O)Nc1ccc(C(=O)NCCC2=CCCCC2)cc1,-109*
O=C(/C=C/c1ccco1)NC(=S)Nc1ccccc1O,-121*
O=C(Nc1nc2cc3c(cc2s1)OCO3)c1ccco1,80
SMILES,aSyn UTR act
O=C(CSc1nnc(-c2ccco2)o1)N1CCCCC1,-95*
COc1ccc(-c2cc(=O)c3ccccc3[nH]2)cc1,-79*
CC(C)c1ccc(NC(=O)c2snc3ccc(Cl)cc23)cc1,-369*
CN1CCN(C2=C(Cl)C(=O)N(Cc3ccccc3)C2=O)CC1,-120*
Cn1c(SCc2ccccc2[N+](=O)[O-])nnc1-c1cccnc1,-68*
COc1cccc(Cn2c(-c3nonc3N)nc3ccccc32)c1,96
Cc1ccc(-c2cc(N)n[nH]2)cc1,-73*
CCSc1nnc(NC(=O)c2ccccc2)s1,-94*
N/C(=N\OC(=O)c1ccc(Cl)cc1Cl)c1cccnc1,-70*
COC(=O)Cc1c(C)c2ccc(OC3CCCCC3=O)c(C)c2oc1=O (stereo not given),-65*
O=C(N/N=C/c1cccc([N+](=O)[O-])c1)c1ccc2c(c1)OCCO2,-126*
Cc1ccc(C(=O)/C=C2\NCCNC2=O)cc1,-72*
O=[N+]([O-])c1cc(-c2cnc3ccccc3n2)ccc1Cl,-93*
Cc1nn(-c2ccc(Cl)nn2)c(=O)c2ccccc12,-89*
COc1cccc(NC(=S)N/N=C2\CC3CCC2(C)C3(C)C)c1 (stereo not given),-78*
O=C(O)Cc1sc(Nc2ccc(Cl)cc2)nc1-c1cccs1,-188*
Cc1ccnc(NC(=O)Cc2ccc(-c3ccccc3)cc2)c1,-122*
Cc1ccc(NC(=S)c2ccccc2)cc1,-152*
O=C(Nc1cccc(Cl)c1)c1ccc(OC(=S)N2CCOCC2)cc1,-182*
CCN1C(=O)/C(=C/N2CCc3ccccc32)SC1=S,-190*
CCC(=O)NC(=S)Nc1ccc2oc(-c3ccc(OC)cc3)nc2c1,-169*
CC(=O)c1ccc(NC(=S)NC(=O)/C=C/c2ccccc2)cc1,-104*
O=[N+]([O-])c1cc2c(c(CSc3ncccn3)c1)OCOC2,-63*
COc1c(Cl)cc(Cl)cc1/C=C/C(=O)c1ccc(NC(=O)c2cccs2)cc1,-115*
COc1cccc(/C=N/Nc2ncnc3scc(-c4ccccc4)c23)c1O,61
SMILES,aSyn UTR act
Cc1cc2ncn(CCOc3ccccc3)c2cc1C,-168*
CCOCC(=O)Nc1c(C(=O)Nc2ccc3c(c2)OCO3)oc2ccccc12,-151*
Cc1cc(N)n2ncc(-c3ccccc3)c2n1,-149*
COc1ccc(/C(N)=N/OC(=O)c2cccc([N+](=O)[O-])c2C)cc1,-113*
COc1cccc(NC(=O)c2ccc(-c3ccccc3[N+](=O)[O-])o2)c1,-100*
O=C(Cn1sc2ccccc2c1=O)NC12CC3CC(CC(C3)C1)C2,-92*
Nc1c(-c2ccccc2)cnn1-c1cccc([N+](=O)[O-])c1,-92*
COc1ccccc1C(=O)NN=C1CCN(Cc2ccccc2)CC1,-73*
Cc1ccc2oc(C(=O)N(C)Cc3ccon3)c(C)c2c1,-153*
O=C(Nc1cccc(C(=O)O)c1)Nc1ccc2c(c1)OCO2,99
O=[N+]([O-])c1cc(C=Nc2ccc3ccccc3c2)ccc1Br,-119*
CC(C)(C)c1nnc(N/N=C/c2ccccc2O)n(N)c1=O,110
CCOC(=O)CSC1=C(C#N)C(C)C2=C(CCCC2=O)N1 (stereo not given),-62*
CCCNC(=O)OCCC12CC3CC(CC(C3)C1)C2,-92*
COc1ccc(C2C(=O)c3ccccc3C2=O)cc1,-83*
Cc1cccc(NC(=O)c2ccc(C(=O)c3ccccc3)cc2)n1,-102*
CC(C)(C)SCCNC(=O)c1ccccc1,-117*
O=C(Cn1cnc2ccccc2c1=O)c1ccc(OC(F)F)cc1,-73*
COc1ccc(OCc2cc(C(=O)N(C)CC3CCCCO3)no2)c(Cl)c1 (stereo not given),-71*
CCOC(=O)C1(Cc2ccccc2Cl)CCN(C(=O)CCn2ccnc2C)CC1,-81*
COc1cccc(-c2ccnc3[nH]n(-c4ccccc4)c(=O)c23)c1,-76*
Cc1cc(NC(=O)Nc2ccccc2Cl)no1,-74*
COc1ccc(-n2c(C)cc(C(=O)NC3CCCCC3)c2C)cc1,-156*
COc1ccc(NC(=O)c2sc3nc(C)cc(C)c3c2N)cc1,-172*
Cc1cc(OCc2cn3cccnc3n2)ccc1Cl,-127*
SMILES,aSyn UTR act
Cc1ccccc1/C=C\c1nc2ccccc2c(=O)[nH]1,-142*
C=CCSc1nn2c(=O)c3ccccc3nc2s1,-119*
O=C(Nc1ccc(CN2CCOCC2)cc1)c1ccc(Br)o1,-104*
CC1CCCCN1C(=O)CSc1ccc(-c2ccc(F)cc2)nn1 (stereo not given),-76*
COc1ccccc1N=c1oc2cc(O)ccc2cc1C(N)=O,-74*
COc1cc(C(=O)N=c2sc3ccccc3n2C)cc(OC)c1OC,-103*
O=C1c2ccccc2C(=O)N1CCOc1cccc(Br)c1,-71*
CC(=O)Nc1ccc(NC2=C/C(=N/S(=O)(=O)c3cccs3)c3ccccc3C2=O)cc1,83
NC(=O)c1ccccc1OCCOc1ccc(Br)cc1,-63*
O=C(CSCC(=O)Nc1nc(-c2ccc3c(c2)OCO3)cs1)Nc1nccs1,-111*
O=C(Nc1ccc(Cl)c(Cl)c1)Nc1ccon1,-69*
c1coc(-c2nnc(NC3=NCCC3)o2)c1,-70*
C/C(=N/Nc1ccccc1C(=O)O)c1cccs1,-89*
CCCCCCc1cc2cc(C(=O)Nc3cccc(OC)c3)c(=O)oc2cc1O,63
C=CCn1cccc(C(=O)Nc2ccc(OC)c(Cl)c2)c1=O,-84*
NNc1nc2ccc(F)cc2s1,-254*
